Growth data for six compounds are collected here from PubChem BioAssay (NCI).

SMILES strings stand for the structures. “And” between values parts separate entries of the source, which are not always exact repeats. Identical values can stand only once. The panel holds about 83,000 compounds, 20% with a hit somewhere; the sample as a whole holds those more often.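 96-well plates, one dose, 48 hours. Percent growth reported; active if below 10.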 The source made the active and inactive calls.

Test systems include SR leukemia; RPMI-8226 leukemia; OVCAR-8 ovarian; OVCAR-4 ovarian; IGROV1 ovarian; OVCAR-3 ovarian; HS 578T breast; NCI/ADR-RES ovarian; BT-549 breast; MDA-MB-435 melanoma; SW-620 colon; MCF7 breast; HCT-116 colon; HCC-2998 colon; KM12 colon; OVCAR-5 ovarian; SK-OV-3 ovarian; T-47D breast.
Common to all, as to experiment: NCI-60 one-dose screen, 48 h (100 = growth as untreated, 0 = no growth, -100 = all killed)
Holding throughout (conditions): 10 µM unless noted

As for `CC(=O)C(/C=N/C(N)=O)=C(/C)O`, the growth in the assay on SR leukemia was 96.9% (inactive); in the assay on RPMI-8226 leukemia, 112% (inactive); in the assay on OVCAR-8 ovarian, 104% (inactive); in the assay on OVCAR-4 ovarian, 114% (inactive); in the assay on IGROV1 ovarian it was 114% (inactive); in the assay on OVCAR-3 ovarian it was 121% (inactive). The growth is 108% (inactive) with HS 578T breast; 99.4% (inactive) in the assay on NCI/ADR-RES ovarian; 101% (inactive) with BT-549 breast; 103% (inactive) in the assay with MDA-MB-435 melanoma; 105% (inactive) in the assay on SW-620 colon; 106% (inactive) in the assay on MCF7 breast. Further, the growth is 105% (inactive) with HCT-116 colon, 106% (inactive) in the assay on HCC-2998 colon and 111% (inactive) in the assay on KM12 colon.

Take `CCOC(=O)c1sc(N)nc1-c1ccccc1`: the growth is 90.2% (inactive) with SR leukemia; 108% (inactive) in the assay with OVCAR-8 ovarian; 90.9% (inactive) in the assay on OVCAR-5 ovarian; 106% (inactive) with OVCAR-4 ovarian; 93.7% (inactive) in the assay with SK-OV-3 ovarian; 101% (inactive) in the assay on IGROV1 ovarian. Moreover, the growth is 108% (inactive) in the assay on OVCAR-3 ovarian; 106% (inactive) with HS 578T breast; 104% (inactive) in the assay on NCI/ADR-RES ovarian; 94.4% (inactive) in the assay with T-47D breast; 99.9% (inactive) in the assay with BT-549 breast; 103% (inactive) with MDA-MB-435 melanoma. In addition, the growth in the assay with SW-620 colon was 109% (inactive); in the assay on MCF7 breast, 100% (inactive); in the assay on HCT-116 colon, 96.7% (inactive); in the assay on HCC-2998 colon, 102% (inactive); in the assay with KM12 colon, 106% (inactive).

With `c1ccc(N(c2ccccc2)c2ccccc2)cc1`, the growth in the assay on SR leukemia is 79.3% (inactive); with RPMI-8226 leukemia it was 100% (inactive); in the assay on OVCAR-8 ovarian, 97.5% (inactive); with OVCAR-4 ovarian, 114% (inactive); in the assay with IGROV1 ovarian, 104% (inactive); in the assay with OVCAR-3 ovarian, 112% (inactive). The growth is 110% (inactive) in the assay with HS 578T breast; 105% (inactive) with NCI/ADR-RES ovarian; 106% (inactive) with BT-549 breast; 104% (inactive) with MDA-MB-435 melanoma; 103% (inactive) in the assay with SW-620 colon; 117% (inactive) with MCF7 breast. Moreover, the values for the growth in the assay on HCT-116 colon, in the assay with HCC-2998 colon and with KM12 colon were 99.6% (inactive), 111% (inactive) and 105% (inactive), respectively.

On to `COc1cc2nc(N3CCN(C(=O)C4COc5ccccc5O4)CC3)nc(N)c2cc1OC` (stereo not drawn), for which the growth in the assay with SR leukemia is 70.4% (inactive) and 83.6% (inactive); in the assay on RPMI-8226 leukemia, 100% (inactive) and 86.9% (inactive) and 102% (inactive); with OVCAR-8 ovarian it was 91.7% (inactive) and 94.7% (inactive) and 101% (inactive); in the assay with OVCAR-4 ovarian, 92.4% (inactive) and 93.2% (inactive) and 98.9% (inactive); with SK-OV-3 ovarian, 114% (inactive) and 103% (inactive) and 105% (inactive); in the assay with IGROV1 ovarian, 93.4% (inactive) and 109% (inactive) and 95.6% (inactive). Besides, the growth was 107% (inactive) and 109% (inactive) and 103% (inactive) in the assay on OVCAR-3 ovarian; 93.9% (inactive) and 97.6% (inactive) and 110% (inactive) in the assay with NCI/ADR-RES ovarian; 91.2% (inactive) and 93.6% (inactive) and 96% (inactive) in the assay on T-47D breast; 86.9% (inactive) and 96.6% (inactive) and 105% (inactive) with BT-549 breast; 96.5% (inactive) and 90.2% (inactive) and 92.2% (inactive) in the assay on MDA-MB-435 melanoma; 92% (inactive) and 97.7% (inactive) and 109% (inactive) in the assay on SW-620 colon. For the same compound, the growth is 91.7% (inactive) and 95.2% (inactive) and 101% (inactive) in the assay with MCF7 breast; 105% (inactive) and 79.8% (inactive) and 104% (inactive) in the assay with HCT-116 colon; 102% (inactive) and 105% (inactive) and 108% (inactive) in the assay with HCC-2998 colon; 103% (inactive) and 99.6% (inactive) and 102% (inactive) in the assay with KM12 colon.

For the compound `COc1ccccc1NC(=O)OCC#CCOC(=O)Nc1ccccc1OC`, the growth with SR leukemia is 88% (inactive) and 61.5% (inactive); with OVCAR-8 ovarian it was 106% (inactive) and 97.6% (inactive); with OVCAR-5 ovarian, 98.9% (inactive) and 98.3% (inactive); in the assay on OVCAR-4 ovarian, 99.2% (inactive) and 94% (inactive); with SK-OV-3 ovarian it was 104% (inactive) and 94.8% (inactive); in the assay with IGROV1 ovarian it was 108% (inactive) and 83.5% (inactive). For the same compound, the growth with OVCAR-3 ovarian is 127% (inactive) and 86.4% (inactive); in the assay on NCI/ADR-RES ovarian, 98.7% (inactive) and 92.7% (inactive); with T-47D breast, 96.7% (inactive) and 89.2% (inactive); in the assay on BT-549 breast it was 91% (inactive); in the assay on MDA-MB-435 melanoma, 95.2% (inactive) and 75.5% (inactive); in the assay with SW-620 colon it was 102% (inactive) and 90.2% (inactive). The growth with MCF7 breast is 107% (inactive) and 91.8% (inactive); in the assay on HCT-116 colon it was 99.9% (inactive) and 87.4% (inactive); in the assay on HCC-2998 colon it was 103% (inactive) and 104% (inactive); in the assay on KM12 colon, 108% (inactive) and 91.2% (inactive).

In the case of `CN(C)c1ccc2nc3ccc(=[N+](C)C)cc-3sc2c1`, the growth was 29.2% (inactive) and 39.6% (inactive) and 51.5% (inactive) in the assay with SR leukemia; 40.4% (inactive) and 34.1% (inactive) and 40.2% (inactive) with RPMI-8226 leukemia; 3.76% (active) and 0.437% (active) and 8.05% (active) with OVCAR-8 ovarian; 8.61% (active) and -18% (active) and 10.4% (inactive) in the assay on OVCAR-4 ovarian; 41.4% (inactive) and 60% (inactive) and 73.2% (inactive) in the assay with SK-OV-3 ovarian; 0.379% (active) and -3.68% (active) and 10.2% (inactive) with OVCAR-3 ovarian. Further, the growth is 12.1% (inactive) and 10.9% (inactive) and 13.9% (inactive) in the assay with NCI/ADR-RES ovarian; 11.8% (inactive) and 4.2% (active) and 27.3% (inactive) in the assay with T-47D breast; 60.2% (inactive) and 69.8% (inactive) and 71.9% (inactive) in the assay on BT-549 breast; 15.2% (inactive) and 15.3% (inactive) and 14.7% (inactive) in the assay on SW-620 colon; 12.7% (inactive) and -5.86% (active) and 7.47% (active) with MCF7 breast; 4.82% (active) and 4.09% (active) and 11.1% (inactive) in the assay on HCT-116 colon. Also, the growth was 49% (inactive) and 36.7% (inactive) and 53.9% (inactive) in the assay with HCC-2998 colon; 36.6% (inactive) and 33% (inactive) and 48.2% (inactive) in the assay on KM12 colon.
